Test results reported in PubChem BioAssay AID1466 (National Center for Advancing Translational Sciences (NCATS), 2008).
About 10 (0.005%) of roughly 200,000 compounds were called active. Another 8% or so got no clear call; they are omitted. Calls follow the shape of the dose curve; as a rule, active = well fitted inhibition curve with a large enough effect; inconclusive = small, poorly fitted or top-dose-only effect, or effect the other way, or another doubt; inactive = no such curve, though single readings can be large or run the other way. Not all results are given here.

molecular target: Lysosomal alpha-glucosidase (Homo sapiens) (UniProt P10253); test: qHTS Assay for Inhibitors of Human alpha-Glucosidase as a Potential Chaperone Treatment of Pompe Disease; conditions: purified human GAA, 4-MU-alpha-glucoside fluorescence; series mostly up to 76.9 µM;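 also: plate controls were uninhibited enzyme wells for no effect and no-enzyme background for full effect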
From the text: NIH Chemical Genomics Center [NCGC] NIH Molecular Libraries Probe Production centers Network [MLPCN] MLPCN Grant: 1R03MH084841-01 Assay Submitter (PI): Wei Zheng NCGC Assay Overview: Alpha-glucosidase is responsible for hydrolysis of terminal, non-reducing 1,4-linked alpha-D-glucose residues with release of alpha-D-glucose. It is a lysosomal hydrolase that is required for the degradation of a small percentage (1-3%) of cellular glycogen in human. Deficiency of this enzyme results in glycogen-storage disease type II (GSDII), also referred to as Pompe disease, an autosomal recessive disorder. Structurally normal glycogen is accumulated in lysosomes and cytoplasm in affected patients, primarily in muscle tissues. Excessive glycogen storage within lysosomes may interrupt normal functioning of other organelles and leads to cellular injury. In turn, this leads to enlargement and dysfunction of the entire organ involved (eg, cardiomyopathy and muscle weakness). It has reported that the improper folding and trafficking of alpha-glucosidase resulting from the genetic mutations may account for a significant number of Pompe patients. […] We optimized this alpha-glucosidase assay in 1536-well plate format for identifying the novel small molecule inhibitors with the structures other than the sugar analogs in order to develop the new pharmacological chaperones.
NCGC Assay Protocol Summary: This is a fluorogenic enzyme assay with 4-methylumbelliferyl-alpha-D-[…] as the substrate and human alpha-glucosidase as the enzyme preparation. Upon the hydrolysis of this fluorogenic substrate, the resulting product, 1. 4-methyllumbelliferone, can be excited at 365 nm and emits at 440 nm which can be detected by a standard fluorescence plate reader. Data were normalized to the controls for basal activity (without enzyme) and 100% activity (with enzyme). In the AC50 values were determined from concentration-response data modeled with the standard Hill equation. Assay buffer: 50 mM citric acid (titrated with potassium phosphate to pH 5.0), 0.005% Tween-20, pH 5.0. (pH 5.0 is an optimal condition for this enzyme assay) 1536-well assay protocol for the human alpha-glucosidase: (1) Add 2 ul/well of enzyme (4 nM final) (2) Add 23 nL compounds in DMSO solution. The final titration was 0.7 nM to 77 uM. (3) Add 1 ul of substrate (400 uM final) (4) Incubate at room temperature for 20 min. (5) Add 2 ul stop solution (1M NaOH and 1M Glycine mixture, pH 10) (6) Detect the assay plate in a ViewLux plate reader (PerkinElmer) with Ex=365 nm and Em=440nm. Keywords: Alpha-glucosidase, Pompe Disease, pharmacological chaperone, chaperone therapy, high throughput screening, alpha-glucosidase inhibitor, MLSMR, MLSCN, NIH Roadmap, qHTS and NCGC

Activity change, negative = inhibition, inactive:
CN1CCc2nc(SC(C(=O)O)c3ccccc3)c(C#N)c(-c3cccs3)c2C1 (stereo not drawn)
COc1ccccc1NC(=S)N1CCN(C(c2ccccc2)c2ccccc2)CC1
S=C(NNC(=S)NC1CC2CCC1C2)NC1CC2C=CC1C2 (stereo not drawn)
COc1ccccc1NC(=S)N1CCC(NC(=O)C23CC4CC(CC(C4)C2)C3)CC1
COc1ccc2[nH]c(C(=O)Nc3ccccc3Cl)cc2c1
COc1ccc(Br)c2c1C(=O)CC2
c1ccc(-n2nnnc2-c2cccnc2)cc1
CCCSc1ncccc1C(=O)O
Cn1c(SCC(=O)c2ccc(F)cc2)nnc1-c1ccccn1
COc1ccc(Cl)cc1NC(=O)C(C)N1CCc2ccccc21 (stereo not drawn)
CSc1ccc(CNCCN2CCOCC2)cc1
Cc1ccccc1NC(=O)Nc1ccccc1N1CCCCC1
Clc1ccc(CSc2nnc3c(n2)[nH]c2ccccc23)cc1
O=C(COc1ccc(S(=O)(=O)N2CCCCC2)cc1)NCc1ccccn1
O=C(NNS(=O)(=O)c1ccccc1C(F)(F)F)c1cc2ncc(C(F)(F)F)cc2s1
CCOC(=O)C1CCN(C(=O)C2(NC(=O)Nc3cccc(F)c3)CCCCC2)CC1
Cc1ccccc1-c1nc(C#N)c(NCc2ccco2)o1
Cc1cccc(C(=O)N2CCC(c3nc4ccccc4s3)CC2)c1
COc1ccc(CN2CCN(Cc3cn(C)nc3-c3ccccc3)CC2CCO)c(C)c1C (stereo not drawn)
Cc1noc(C)c1/C=N/Nc1ccc2ccccc2n1
COc1cc(CNCCN(C)C)ccc1OCc1c(F)cccc1Cl
Cc1ccc(C(=O)NC(=S)Nc2ccc(N3CCOCC3)cc2)cc1
O=C(CN1CCN(C/C=C/c2ccccc2)CC1)Nc1ccc(F)cc1F
COC(=O)c1cn(C(=O)c2ccc(Cl)cc2)c2ccccc12
O=C1/C(=C/c2cccs2)CCC1C1CCCC1 (stereo not drawn)
O=C(CCl)N(Cc1cccc([N+](=O)[O-])c1)c1cccc(Cl)c1
Cc1cc(OC(=O)c2ccccc2)c([N+](=O)[O-])c(=O)[nH]1
CC(O)CNCCOc1cccc(Oc2ccccc2)c1 (stereo not drawn)
O=C(CSc1ncn[nH]1)Nc1nc(-c2cccc([N+](=O)[O-])c2)cs1
Nc1ccc(C(=O)OCC(=O)NC2CCS(=O)(=O)C2)cc1[N+](=O)[O-] (stereo not drawn)
COc1cccc(OCCCN2CCCCCC2)c1
Cc1ccc(Cl)cc1NC(=O)COC(=O)CC(C)(C)C
CCC1(C)Cc2c(sc3nc(SC)[nH]c(=O)c23)CO1 (stereo not drawn) 0.866% [at 15.4 µM]
